# Laboratory results as given in PubChem BioAssay (NCATS).
# Results filed as inconclusive are left out. Calls of active or inactive are those of the source. Unless noted, calls come from the whole dose curve; as a rule, active = well fitted inhibition curve with a large enough effect; inconclusive = small, poorly fitted or top-dose-only effect; inactive = no such curve, though single readings can be large or run the other way.
# How the values were obtained:
# [1] = biological target: Cytochrome P450 2C9 (Homo sapiens) (UniProt P11712); test: qHTS Assay for Inhibitors and Substrates of Cytochrome P450 2C9 (AID 883); settings: recombinant CYP2C9, luciferin-H luminescence, 60 min; series mostly up to 57.1 µM; note: nearly all actives have a fitted effect of over 60% in size
# Summary of the method: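 Inhibition of CYP2C9 is scored as loss of luminescence, with 57uM sulphaphenazole defining 100% inhibition. Substrate Luciferin-H is used at 100uM, equal to its KM; enzyme at 10nM in 25mM KPO4, 60 min at 37C with NADPH regeneration.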
# [2] = qHTS Assay for Identification of Small Molecule Agonists for Hypoxia Response Element Signaling Pathway (AID 914; active = well fitted activation curve with a large enough effect in the signal ratio, with a control signal flat, not every such curve was filed as active; the % refers to the signal ratio); settings: ME-180 (cervical carcinoma) HRE-bla reporter, beta-lactamase ratio, CoCl2, 17 h; activation: active compounds read high
# Summary of the method: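 In Opti-MEM containing 0.5% dialyzed FBS and 10 mM HEPES, ME-180 HRE-bla cells received a compound titration and EC50 CoCl2. They were incubated 17 hours, then CCF4-loaded 2.5 hours at room temperature before ratio reading.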
# Potency is the fitted concentration of half-maximal effect.
# Chain of Cytochrome P450 2C9 (Homo sapiens) (P11712 whole entry, looked up): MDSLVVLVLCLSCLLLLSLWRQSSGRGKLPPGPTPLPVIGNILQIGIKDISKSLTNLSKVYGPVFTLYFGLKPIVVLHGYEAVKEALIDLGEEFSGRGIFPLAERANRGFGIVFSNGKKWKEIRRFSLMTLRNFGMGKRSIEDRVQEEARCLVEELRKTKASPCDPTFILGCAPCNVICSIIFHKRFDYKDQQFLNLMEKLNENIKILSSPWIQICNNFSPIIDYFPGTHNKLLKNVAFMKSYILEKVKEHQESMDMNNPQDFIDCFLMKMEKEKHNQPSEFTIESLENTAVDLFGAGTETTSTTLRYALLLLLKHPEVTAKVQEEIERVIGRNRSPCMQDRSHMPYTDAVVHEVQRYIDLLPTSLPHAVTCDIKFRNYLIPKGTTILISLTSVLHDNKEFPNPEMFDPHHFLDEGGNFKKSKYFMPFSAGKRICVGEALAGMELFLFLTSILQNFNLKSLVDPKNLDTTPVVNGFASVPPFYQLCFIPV
smiles,measurement,setting,value
O=c1c(-c2ccccc2)nc2cnc(N3CCOCC3)nc2n1CCc1ccccc1,Potency,[1],7.94 µM (active)
same,Potency,[2],3.16 µM (active)
